Data: PubChem BioAssay (EPA / NIEHS)
Activity calls are given as the source filed them. Rule for the calls: active = hit-call score of the fitted dose curve at least 0.9, where 1 is the maximum; inactive = score below 0.9.

Tests used:
[1] = read-out: Interleukin-1 alpha (IL1a), IL1A (gene 3552); assay: BSK_IMphg_IL1a: BioMAP Diversity Plus: IMphg Assay for Interleukin-1 alpha (IL1a) Biomarker Activity (AID 2284290); settings: primary human endothelial cells with macrophages
In short: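 IL-1α is quantified by ELISA at 24 h in the endothelial/macrophage IMphg co-culture, with gain of signal fitted relative to DMSO. Parallel SRB total-protein staining flags overt toxicity.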

[2] = read-out: E-selectin (Homo sapiens) (UniProt P16581); assay: BSK_IMphg_ESelectin: BioMAP Diversity Plus: IMphg Assay for Eselectin Biomarker Activity (AID 2284291); settings: primary human endothelial cells with macrophages
In short: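 Analysed against DMSO baseline in the positive fitting direction, this endpoint is an ELISA read of E-selectin. It comes from human venular endothelial cells co-cultured with macrophages, sampled 24 h post-dose.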

[3] = BSK_IMphg_SRB: Viability Assessment in the BioMAP Diversity Plus: IMphg Assay (AID 2284292); settings: primary human endothelial cells with macrophages;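 note: measured one day after compound addition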
In short: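 SRB viability endpoint: cultures of human endothelial cells plus macrophages fixed with 10% TCA, stained with 0.1% SRB, read at 560 nm 24 h post-dosing. Only gain-of-signal fitted, relative to DMSO.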

[4] = read-out: Macrophage colony-stimulating factor (MCSF), CSF1 (gene 1435); assay: BSK_IMphg_MCSF: BioMAP Diversity Plus: IMphg Assay for Macrophage colony-stimulating factor (MCSF) Biomarker Activity (AID 2284293); settings: primary human endothelial cells with macrophages
In short: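 M-CSF was measured by ELISA in human venular endothelial cell/macrophage co-cultures dosed for 24 hours. Sulforhodamine B staining of parallel cultures assessed cytotoxicity; data fitted against DMSO baseline.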

[5] = read-out: Interleukin-10 (IL10), IL10 (gene 3586); assay: BSK_IMphg_IL10: BioMAP Diversity Plus: IMphg Assay for Interleukin-10 (IL10) Biomarker Activity (AID 2284294); settings: primary human endothelial cells with macrophages
In short: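 IL-10 read by ELISA after 24 h chemical exposure of primary human venular endothelial cell/macrophage cocultures, with DMSO as baseline. Parallel SRB staining (560 nm) gauged overt cytotoxicity.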

[6] = BSK_IMphg_SRB.Mphg: Macrophage Viability Assessment in the BioMAP Diversity Plus: IMphg Assay (AID 2284295); settings: primary human endothelial cells with macrophages
In short: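 Cytotoxicity read-out: parallel cultures fixed with 10% TCA, stained with 0.1% sulforhodamine B, read at 560 nm. System combines venular endothelium and macrophages; sampled 24 h post-dosing, fitted positively relative to DMSO control.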

[7] = read-out: Thrombomodulin, THBD (gene 7056); assay: BSK_LPS_Thrombomodulin: BioMAP Diversity Plus: LPS Assay for Thrombomodulin Biomarker Activity (AID 2284296); settings: primary human HUVEC with PBMC
In short: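 Thrombomodulin on the surface of LPS-activated endothelial/PBMC co-cultures was quantified by ELISA at 24 hours post-dosing, with DMSO as baseline. Parallel SRB total-protein staining flagged overt cytotoxicity.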

CD69, CD69 (gene 969) = assay: BSK_LPS_CD69: BioMAP Diversity Plus: LPS Assay for CD69 Biomarker Activity (AID 2284303); settings: primary human HUVEC with PBMC
In short: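 CD69 surface levels were read by ELISA after 24 h chemical treatment of an LPS-stimulated HUVEC plus PBMC co-culture; positive-direction fit against DMSO vehicle.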

Measured: outcome

Chain of E-selectin (Homo sapiens) (P16581 whole entry, looked up): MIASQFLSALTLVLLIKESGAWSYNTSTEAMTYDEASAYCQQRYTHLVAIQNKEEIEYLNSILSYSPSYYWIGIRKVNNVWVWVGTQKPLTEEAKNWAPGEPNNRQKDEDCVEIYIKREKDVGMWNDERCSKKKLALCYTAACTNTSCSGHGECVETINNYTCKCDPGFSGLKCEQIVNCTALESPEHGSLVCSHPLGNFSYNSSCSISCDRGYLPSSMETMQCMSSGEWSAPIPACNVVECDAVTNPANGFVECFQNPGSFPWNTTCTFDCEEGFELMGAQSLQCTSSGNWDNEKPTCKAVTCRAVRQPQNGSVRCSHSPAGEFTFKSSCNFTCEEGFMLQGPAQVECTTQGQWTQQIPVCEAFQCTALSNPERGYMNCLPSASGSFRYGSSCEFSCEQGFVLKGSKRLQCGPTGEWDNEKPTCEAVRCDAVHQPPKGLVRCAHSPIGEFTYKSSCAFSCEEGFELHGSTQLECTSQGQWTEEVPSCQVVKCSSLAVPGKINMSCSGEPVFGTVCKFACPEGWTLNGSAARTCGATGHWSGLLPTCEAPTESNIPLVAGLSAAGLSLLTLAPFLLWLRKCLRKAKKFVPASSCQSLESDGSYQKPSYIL

O=C(O)C(F)(F)C(F)(F)C(F)(F)C(F)(F)F
inactive: all assays above

O=C(O)C(F)(F)C(F)(F)F
inactive: all assays above

FC1CC(F)(F)C(F)(F)C1(F)F (stereo not given)
inactive: all assays above

OCCCC(F)(F)C(F)(F)C(F)(F)F
inactive: all assays above

CC(C)(C)C(=O)CC(=O)C(F)(F)C(F)(F)C(F)(F)F
inactive: all assays above

C=CC(F)(F)C(F)(F)C(F)(F)C(F)(F)C(F)(F)C(F)(F)C(F)(F)C(F)(F)C=C
inactive: all assays above

O=C(O)C(F)(OC(F)(F)C(F)(OC(F)(F)C(F)(F)C(F)(F)F)C(F)(F)F)C(F)(F)F (stereo not given)
inactive: all assays above

C=CC(F)(F)C(F)(F)C(F)(F)C(F)(F)C(F)(F)C(F)(F)C(F)(F)C(F)(F)F
inactive: all assays above

O=C(O)C(F)(F)C(F)(F)OC(F)(F)F
inactive: all assays above

OCC(F)(F)C(F)(F)C(F)(F)C(F)F
inactive: all assays above
